PubChem BioAssay (NCI)
About 83,000 compounds went through this panel and 20% of them were active in at least one assay; those are over-represented in the sample as a whole.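 48-hour exposure, single concentration, 96-well plates; percent growth endpoint where 0 means no net growth. Active: below 10.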 Active and inactive are the calls of the source.

Columns and labels:
Assay in all cases: NCI-60 one-dose screen, 48 h (100 = growth as untreated, 0 = no growth, -100 = all killed)
Conditions in all cases: 10 µM
NCI-H23 lung = test system: NCI-H23 lung
HOP-62 NSCLC = test system: HOP-62 NSCLC
NCI-H460 lung = test system: NCI-H460 lung
HOP-92 NSCLC = test system: HOP-92 NSCLC
NCI-H522 lung = test system: NCI-H522 lung
A549/ATCC NSCLC = test system: A549/ATCC NSCLC
786-0 renal = test system: 786-0 renal
COLO 205 colon = test system: COLO 205 colon
DU-145 prostate = test system: DU-145 prostate
K-562 leukemia = test system: K-562 leukemia
MALME-3M melanoma = test system: MALME-3M melanoma
MDA-MB-231 breast = test system: MDA-MB-231 breast
RXF 393 renal = test system: RXF 393 renal
SF-268 CNS = test system: SF-268 CNS
SF-295 CNS = test system: SF-295 CNS
SF-539 CNS = test system: SF-539 CNS
UACC-257 melanoma = test system: UACC-257 melanoma
M14 melanoma = test system: M14 melanoma
NCI-H322M lung = test system: NCI-H322M lung
NCI-H226 lung = test system: NCI-H226 lung

Measured: growth

O=C(Cn1cc(CO)nn1)Nc1nc2ccccc2s1
inactive: NCI-H23 lung 101% | HOP-62 NSCLC 101% | NCI-H460 lung 106% | HOP-92 NSCLC 106% | NCI-H522 lung 93.7% | A549/ATCC NSCLC 97.2% | 786-0 renal 103% | COLO 205 colon 111% | DU-145 prostate 113% | K-562 leukemia 94.8% | MALME-3M melanoma 93.8% | MDA-MB-231 breast 100% | RXF 393 renal 112% | SF-268 CNS 99% | SF-295 CNS 106% | SF-539 CNS 95% | UACC-257 melanoma 104% | M14 melanoma 94.7%

CCCN1CN2C(=O)N3CN(CCC)CN4C(=S)N(C1)C2C34 (configuration not stated)
inactive: NCI-H23 lung 100% | NCI-H322M lung 87.6% | HOP-62 NSCLC 84.7% | NCI-H460 lung 112% | HOP-92 NSCLC 101% | NCI-H522 lung 91.7% | A549/ATCC NSCLC 102% | 786-0 renal 93.2% | COLO 205 colon 114% | DU-145 prostate 101% | K-562 leukemia 105% | MALME-3M melanoma 112% | MDA-MB-231 breast 98.6% | RXF 393 renal 132% | SF-268 CNS 97.3% | SF-295 CNS 94.2% | SF-539 CNS 95.3% | UACC-257 melanoma 92.9% | M14 melanoma 94.5%

CC(=O)C1CCC2C3CC=C4CC(SC(=N)N)CCC4(C)C3CCC12C (configuration not stated)
active: COLO 205 colon -100% | K-562 leukemia -5.34% | MALME-3M melanoma -6.9%
inactive: NCI-H226 lung 56.6% | HOP-62 NSCLC 82.5% | NCI-H460 lung 16.7% | HOP-92 NSCLC 30.2% | NCI-H522 lung 61.5% | A549/ATCC NSCLC 47.5% | 786-0 renal 48% | DU-145 prostate 75.5% | MDA-MB-231 breast 46.6% | RXF 393 renal 25.6% | SF-268 CNS 72% | SF-295 CNS 51.1% | SF-539 CNS 65.5% | UACC-257 melanoma 13.6% | M14 melanoma 18.3%

Nc1ncc(-c2cnn(C3CCNCC3)c2)cc1-c1nc2ccccc2o1
active: NCI-H460 lung -0.928% | A549/ATCC NSCLC 7.74% | COLO 205 colon -73.7% | K-562 leukemia -60% | RXF 393 renal -29.5% | SF-268 CNS -0.542% | SF-539 CNS -33.8% | UACC-257 melanoma -82% | M14 melanoma -88.7%
inactive: HOP-62 NSCLC 24.3% | NCI-H522 lung 19.7% | 786-0 renal 19.5% | DU-145 prostate 15.2% | MDA-MB-231 breast 27.1% | SF-295 CNS 94.5%

Cc1ccc(NC(=S)NNC(=S)Nc2ccc(C)cc2)cc1
inactive: NCI-H226 lung 94.7% | HOP-62 NSCLC 45.2% | NCI-H522 lung 32.7% | A549/ATCC NSCLC 67% | 786-0 renal 58.9% | COLO 205 colon 84.3% | DU-145 prostate 102% | K-562 leukemia 19.4% | MDA-MB-231 breast 72.5% | RXF 393 renal 91.5% | SF-268 CNS 85% | SF-295 CNS 30% | SF-539 CNS 62.5% | UACC-257 melanoma 75.8% | M14 melanoma 44.2%

c1ccc(CSc2ncccc2-c2nnc(SCCN3CCOCC3)o2)cc1
inactive: NCI-H226 lung 114% | HOP-62 NSCLC 116% | NCI-H460 lung 122% | NCI-H522 lung 105% | A549/ATCC NSCLC 112% | DU-145 prostate 112% | K-562 leukemia 117% | MALME-3M melanoma 111% | MDA-MB-231 breast 114% | RXF 393 renal 123% | SF-268 CNS 107% | SF-295 CNS 106% | SF-539 CNS 132% | UACC-257 melanoma 147% | M14 melanoma 108%

Nc1nc(-c2cccnc2)nc2c1sc(=S)n2-c1ccccc1
inactive: NCI-H226 lung 95.8% | NCI-H460 lung 97.2% | NCI-H522 lung 83.4% | A549/ATCC NSCLC 76.2% | 786-0 renal 98.7% | COLO 205 colon 108% | DU-145 prostate 103% | K-562 leukemia 106% | MALME-3M melanoma 112% | MDA-MB-231 breast 65.2% | RXF 393 renal 100% | SF-268 CNS 96% | SF-295 CNS 111% | SF-539 CNS 103% | M14 melanoma 106%

CC(C)Cc1ccc([C@H](C)C(=O)O)cc1
inactive: NCI-H226 lung 112% | NCI-H460 lung 106% | HOP-92 NSCLC 79% | A549/ATCC NSCLC 102% | 786-0 renal 106% | COLO 205 colon 113% | DU-145 prostate 122% | MALME-3M melanoma 107% | MDA-MB-231 breast 108% | RXF 393 renal 114% | SF-268 CNS 111% | SF-295 CNS 99% | SF-539 CNS 104% | UACC-257 melanoma 107% | M14 melanoma 101%

COc1ccc(-c2nn(-c3cccc(Cl)c3)cc2-c2nc(N)[nH]c(=O)c2C#N)cc1
inactive: NCI-H226 lung 67.3% | NCI-H460 lung 92.2% | HOP-92 NSCLC 71.2% | NCI-H522 lung 49.6% | 786-0 renal 57.2% | COLO 205 colon 107% | DU-145 prostate 102% | K-562 leukemia 28.3% | MALME-3M melanoma 37.4% | MDA-MB-231 breast 62.9% | RXF 393 renal 63.4% | SF-268 CNS 68.8% | SF-295 CNS 38.6% | SF-539 CNS 75.6% | UACC-257 melanoma 94% | M14 melanoma 55.8%

COc1ccc([C@H]2[C@H](C(=O)Nc3cccnc3)c3ccccc3C(=O)N2c2ccccc2)cc1
inactive: NCI-H226 lung 95.9% | NCI-H460 lung 91.4% | NCI-H522 lung 82.4% | A549/ATCC NSCLC 87.8% | 786-0 renal 91.2% | COLO 205 colon 63.2% | DU-145 prostate 107% | K-562 leukemia 99.9% | MALME-3M melanoma 108% | MDA-MB-231 breast 95.9% | RXF 393 renal 94.2% | SF-268 CNS 93.9% | SF-295 CNS 70.7% | SF-539 CNS 114% | M14 melanoma 86.2%

O=C(CCCCC(=O)Oc1c(Cl)cc(Cl)cc1[N+](=O)[O-])Oc1c(Cl)cc(Cl)cc1[N+](=O)[O-]
inactive: NCI-H226 lung 106% | HOP-62 NSCLC 102% | HOP-92 NSCLC 118% | NCI-H522 lung 89.5% | A549/ATCC NSCLC 103% | 786-0 renal 101% | COLO 205 colon 121% | DU-145 prostate 106% | K-562 leukemia 85.9% | MALME-3M melanoma 98.8% | MDA-MB-231 breast 106% | RXF 393 renal 120% | SF-268 CNS 96.3% | SF-295 CNS 97.2% | SF-539 CNS 100% | UACC-257 melanoma 99.5% | M14 melanoma 103%

COc1cccc(C2C(C#N)=C(N)Oc3cc(N)ccc32)c1 (configuration not stated)
inactive: NCI-H226 lung 70% | HOP-62 NSCLC 45.4% | NCI-H460 lung 11.9% | HOP-92 NSCLC 36.9% | A549/ATCC NSCLC 20.2% | 786-0 renal 53.9% | COLO 205 colon 18.1% | DU-145 prostate 10.6% | K-562 leukemia 11.9% | MALME-3M melanoma 51.9% | MDA-MB-231 breast 48.8% | SF-268 CNS 47.1% | UACC-257 melanoma 47.2% | M14 melanoma 10.9%
active: NCI-H522 lung -0.592% | RXF 393 renal -7.34% | SF-295 CNS 5.3% | SF-539 CNS 4.8%

CCOC(=O)c1sc2ncnc(Nc3ccc4c(cnn4C(=O)Nc4ccc(C)c(Cl)c4)c3)c2c1C
inactive: NCI-H226 lung 87.6% | NCI-H460 lung 114% | NCI-H522 lung 68.8% | A549/ATCC NSCLC 72.7% | 786-0 renal 89.6% | COLO 205 colon 110% | DU-145 prostate 102% | K-562 leukemia 102% | MALME-3M melanoma 91.1% | MDA-MB-231 breast 96.5% | RXF 393 renal 99.3% | SF-268 CNS 103% | SF-295 CNS 102% | SF-539 CNS 104% | M14 melanoma 103%

O=C(Nc1ccc(F)cc1)c1cc2ccccc2cc1O
active: HOP-92 NSCLC 2.82%
inactive: NCI-H226 lung 74.2% | HOP-62 NSCLC 78.7% | NCI-H460 lung 80.5% | NCI-H522 lung 56.5% | A549/ATCC NSCLC 75.8% | 786-0 renal 93.5% | COLO 205 colon 95.5% | DU-145 prostate 85.7% | K-562 leukemia 45.6% | MALME-3M melanoma 72% | MDA-MB-231 breast 66.7% | RXF 393 renal 94.6% | SF-268 CNS 87.3% | SF-295 CNS 90.7% | SF-539 CNS 84% | UACC-257 melanoma 58.1% | M14 melanoma 88.4%

O=C(CCn1cnc2c(cc(-c3ccccc3)n2-c2ccccc2)c1=O)Nc1ccc(F)cc1
inactive: NCI-H226 lung 106% | HOP-62 NSCLC 13% | NCI-H460 lung 80.4% | HOP-92 NSCLC 34.2% | NCI-H522 lung 55% | A549/ATCC NSCLC 70.9% | 786-0 renal 62.7% | COLO 205 colon 103% | DU-145 prostate 85.9% | K-562 leukemia 67.3% | MALME-3M melanoma 51.4% | MDA-MB-231 breast 68.7% | SF-268 CNS 70% | SF-295 CNS 77.8% | SF-539 CNS 76.2% | UACC-257 melanoma 86.2% | M14 melanoma 73.4%
active: RXF 393 renal 1.78%

O=[N+]([O-])c1ccc(NCSc2ccc(Cl)cc2)cc1
inactive: NCI-H226 lung 112% | HOP-62 NSCLC 109% | HOP-92 NSCLC 98.2% | NCI-H522 lung 86.5% | A549/ATCC NSCLC 96.3% | 786-0 renal 93.4% | COLO 205 colon 103% | DU-145 prostate 98.3% | K-562 leukemia 86.9% | MDA-MB-231 breast 94.3% | RXF 393 renal 103% | SF-268 CNS 94.1% | SF-295 CNS 105% | SF-539 CNS 99.7% | UACC-257 melanoma 101% | M14 melanoma 109%

CCc1cc(Cl)c(OC)c(C(=O)NCC2CCCN2CC)c1O (configuration not stated)
inactive: NCI-H226 lung 94.7% | HOP-92 NSCLC 65.8% | A549/ATCC NSCLC 95.6% | 786-0 renal 97.8% | COLO 205 colon 103% | DU-145 prostate 102% | MALME-3M melanoma 108% | MDA-MB-231 breast 50.6% | RXF 393 renal 73% | SF-268 CNS 98.2% | SF-295 CNS 85% | SF-539 CNS 103% | UACC-257 melanoma 87.7% | M14 melanoma 103%
